This note sets out measurements from PubChem BioAssay (Tox21).

Experiment [1] in a line: Nuclear factor erythroid 2-related factor 2/antioxidant responsive element (Nrf2/ARE) small molecule agonists: qHTS cell viability counter screen in human keratinocytes (AID 1919968; active = well fitted curve in the direction sought with a large enough effect in the repeat runs; an effect the other way counts as inactive or inconclusive; note: nearly all actives have a fitted effect of over 55% in size). The method, boiled down:
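KeratinoSens cells (HaCaT keratinocytes stably carrying an ARE-luciferase reporter) were seeded at 1,500 cells/well and rested 5 h at 37 C/5% CO2. They were then exposed to compounds in DMSO for 23 h. Viability was read by CellTiter-Fluor fluorescence after 1 h.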
A general note: qHTS replaces the single test concentration by a dilution series.

Experiment [2] is described as follows: Nuclear factor erythroid 2-related factor 2/antioxidant responsive element (Nrf2/ARE) small molecule agonists: luciferase reporter gene qHTS assay in human keratinocytes (AID 1919969). Note: nearly all actives have a fitted effect of over 35% in size. On the technique in general: Reporter assays use an easily measured gene product as a stand-in for the process of interest.
In experiment [3] the target is Gonadotropin-releasing hormone receptor (Homo sapiens) (UniProt P30968). The experiment can be described thus: Human gonadotropin-releasing hormone receptor (GnRHR) small molecule agonists, calcium flux assay in GnRHR-HEK293 cells (AID 1920063). Note: nearly all actives have a fitted effect of over 35% in size. The method, boiled down: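 HEK293 cells stably expressing human GnRHR were plated 18 h at 37 °C, loaded with calcium dye 1 h at 37 °C, then given compound in agonist mode; fluorescence (Ex/Em 480/540) read kinetically for 3 min at 1 s intervals.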
(A change in cytosolic calcium serves as a functional read-out for many receptors and channels.)

Experiment [4] deals with KiSS-1 receptor (Homo sapiens) (UniProt Q969F8). Nature of the experiment: Human kisspeptin (KISS1R) small molecule agonists, calcium flux assay in KISS1R-HEK293 cells (AID 1920064; active = well fitted curve in the direction sought with a large enough effect in the repeat runs; an effect the other way counts as inactive or inconclusive). Summed up:
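HEK293 cells stably expressing human KISS1R were plated 18 h at 37 °C, loaded with calcium dye for 1 h at 37 °C, then given compound by pin tool. Fluorescence (Ex/Em 480/540) was read kinetically for 3 min.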

The nature of experiment [5]: G protein-coupled receptor (GPCR) small molecule agonists, calcium flux assay: HEK293 wild type cell line counter screen (AID 1920065). The method, boiled down: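 Cells were plated and cultured 18 h at 37 C/5% CO2, then loaded with calcium dye for 1 h at 37 C. Compounds in DMSO were pin-transferred in agonist mode, and fluorescence (Ex/Em 480/540) was read kinetically for 3 min at 1 s intervals.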

Experiment [6] in a line: p53 small molecule agonists, cell-based qHTS assay with human liver microsomes (AID 1963577).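 Note: p53 response element beta-lactamase reporter cells with liver microsomes plus NADPH.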 Summed up: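 Steps: plate p53RE-bla cells, incubate 5 h at 37 C; add compound in DMSO; add microsomes (0.5 mg/mL final) and NADPH (0.5 mg/mL final); incubate 16 h at 37 C; add LiveBLAzer, 2 h RT; read fluorescence.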
Experiment [7] in a line: p53 small molecule agonists, cell-based qHTS assay with rat liver microsomes (AID 1963578). The method, boiled down: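 Metabolic activation is supplied by rat liver microsomes with NADPH (each 0.5 mg/mL final). p53RE-bla cells incubate with compound 16 h at 37 C; reporter activity is measured by LiveBLAzer fluorescence.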
A short description of experiment [8]: p53 small molecule agonists, cell-based qHTS assay with human liver microsomes: qHTS cell viability counter screen (AID 1963579). Note: nearly all actives have a fitted effect of over 45% in size. The method, boiled down: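 After the 460/530 nm beta-lactamase read, CellTiter-Glo was added to the same wells and luminescence measured after 30 min at room temperature, giving viability of p53RE-bla cells treated 16 h with compounds plus microsomes and NADPH.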

Experiment [9] is described as follows: p53 small molecule agonists, cell-based qHTS assay with rat liver microsomes: qHTS cell viability counter screen (AID 1963580). Note: nearly all actives have a fitted effect of over 45% in size. Summed up: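 p53RE-bla HCT-116 cells (4,000/well) rested 5 h at 37 C, then given Tox21 compounds in DMSO with rat liver microsomes (0.5 mg/mL final) plus NADPH (0.5 mg/mL final) for 16 h at 37 C. Viability read by CellTiter-Glo luminescence after 30 min at room temperature.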

Experiment [10] in a line: p53 small molecule agonists, cell-based qHTS assay: qHTS cell viability counter screen (AID 1963581). Note: nearly all actives have a fitted effect of over 45% in size. The method, boiled down: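 p53RE-bla HCT-116 cells were exposed to compounds for 16 h at 37 C; after the beta-lactamase FRET read in the same wells, CellTiter-Glo was added and luminescence (intracellular ATP) read after 30 min at room temperature.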
Experiment [11] can be described thus: p53 small molecule agonists, cell-based qHTS assay (AID 1963582; active = well fitted activation curve with a large enough effect in the signal ratio in the repeat runs, not every such curve was filed as active; the % refers to the signal ratio). Summed up:
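p53RE-bla beta-lactamase reporter cells rested 5 h at 37 C/5% CO2, then received compounds in DMSO by pin transfer and were incubated 16 h at 37 C. LiveBLAzer B/G FRET substrate was loaded for 2 h at room temperature before fluorescence reading.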

Experiment [12] has as its target 5-hydroxytryptamine receptor 2A (Homo sapiens) (UniProt P28223). The experiment can be described thus: 5-hydroxytryptamine receptor 2A (HTR2A) small molecule antagonists, cell-based qHTS assay (AID 1963586). Note: nearly all actives have a fitted effect of over 45% in size. Note: potency is the fitted concentration of half-maximal effect. Summed up: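 Antagonist-mode intracellular calcium assay: DOI (4 nM) added after 5 min compound pre-incubation at room temperature to dye-loaded HTR2A-CHO cells. Fluorescence followed for 3 min, sampled every second.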

Experiment [13] shares this target. The experiment can be described thus: 5-hydroxytryptamine receptor 2A (HTR2A) small molecule agonists, cell-based qHTS assay (AID 1963587). Note: nearly all actives have a fitted effect of over 30% in size. Summed up: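 HTR2A-CHO cells, plated 18 h at 37 C/5% CO2, dye-loaded 1 h at 37 C; compounds in DMSO added by pin tool (agonist mode). Intracellular calcium flux read as kinetic fluorescence on FDSS over 2 min at 1 s intervals.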

Experiment [14] addresses Muscarinic acetylcholine receptor M1 (Homo sapiens) (UniProt P11229). The experiment can be described thus: Cholinergic receptor muscarinic 1 (CHRM1) small molecule antagonists, cell-based qHTS assay (AID 1963588). Note: nearly all actives have a fitted effect of over 40% in size. The method, boiled down: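 CHRM1-CHO calcium-flux assay, antagonist mode. Cells were seeded 18 h, dye-loaded 1 h at 37 C and given compound for 5 min at RT, then acetylcholine was added at 50nM. FDSS fluorescence was read 3 min; 15 concentrations, three runs.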

For experiment [15] the target is unchanged. The experiment can be described thus: Cholinergic receptor muscarinic 1 (CHRM1) small molecule agonists, cell-based qHTS assay (AID 1963589). Note: nearly all actives have a fitted effect of over 35% in size. Summed up:
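CHO cells stably expressing human CHRM1, seeded 18 h at 37 C/5% CO2, dye-loaded 1 h at 37 C, then given compound in agonist mode; intracellular calcium fluorescence read kinetically at 1 s intervals. Fifteen concentrations, three independent runs.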

Experiment [16] is described as follows: cAMP Responsive Elements (CRE) small molecule agonists, cell-based qHTS assay (AID 1963590). Summed up: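 CRE-bla HEK 293T cells in DMEM with 10% dialyzed FBS, NEAA, pyruvate and 25 mM HEPES were plated 18 h at 37 C/5% CO2, then exposed to compounds in DMSO for 3 h before LiveBLAzer B/G FRET substrate addition.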
Experiment [17] can be described thus: cAMP Responsive Elements (CRE) small molecule antagonists, cell-based qHTS assay (AID 1963591; active = well fitted inhibition curve with a large enough effect in the signal ratio in the repeat runs, not every such curve was filed as active; the % refers to the signal ratio). Summed up: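 CRE-bla HEK293T cells were plated 18 h at 37 °C/5% CO2, pinned with compound in DMSO, then stimulated with NKH477 at 0.25 uM final for 3 h. LiveBLAzer B/G FRET substrate was added and plates incubated 2 h at room temperature.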
For experiment [18], the target named is Beta-2 adrenergic receptor (Homo sapiens) (UniProt P07550). Nature of the experiment: Adrenergic beta2 receptor (ADRB2) small molecule antagonists, cell-based qHTS assay (AID 1963592). Note: series mostly up to about 92 µM; nearly all actives have a fitted effect of over 50% in size. Summed up: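 Cells (CHO, stable ADRB2 overexpression) incubated 18-20hr at 37C; compounds added from DMSO; agonist mix (1nM isoproterenol, 100uM IBMX, 25uM Ro-20-1724) added; 0.5hr RT; d2-cAMP and anti-cAMP-cryptate added; 1hr RT; 665/615 nm read.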

The target of experiment [19] is D(2) dopamine receptor (Homo sapiens) (UniProt P14416). Nature of the experiment: Dopamine D2 receptor (DRD2) small molecule agonists, cell-based qHTS assay (AID 1963594). Note: nearly all actives have a fitted effect of over 35% in size. The method, boiled down:
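HEK293 cells stably expressing DRD2 were cultured 24 h at 37 C, then given Ro20-1724 (0.1 mM final) and compounds for 10 min at room temperature. NKH477 (200nM) was then added for 30 min. cAMP was read by HTRF.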

Experiment [20] shares this target. Nature of the experiment: Dopamine D2 receptor (DRD2) small molecule antagonists, cell-based qHTS assay (AID 1963595; active = well fitted inhibition curve with a large enough effect in the signal ratio in the repeat runs, with a control signal flat; the % refers to the signal ratio). The method, boiled down: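 HTRF cAMP read-out at 665 and 620 nm emission (340 nm excitation). Antagonist mode: compounds were tested against 12 nM quinpirole in DRD2-HEK293 cells, with 200 nM NKH477 raising cAMP and 0.1 mM Ro20-1724 blocking its breakdown.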

Records with an inconclusive call do not appear. Active and inactive are the calls of the source. Unless noted, calls come from the whole dose curve.

Sequence of KiSS-1 receptor (Homo sapiens) (Q969F8 whole entry, looked up): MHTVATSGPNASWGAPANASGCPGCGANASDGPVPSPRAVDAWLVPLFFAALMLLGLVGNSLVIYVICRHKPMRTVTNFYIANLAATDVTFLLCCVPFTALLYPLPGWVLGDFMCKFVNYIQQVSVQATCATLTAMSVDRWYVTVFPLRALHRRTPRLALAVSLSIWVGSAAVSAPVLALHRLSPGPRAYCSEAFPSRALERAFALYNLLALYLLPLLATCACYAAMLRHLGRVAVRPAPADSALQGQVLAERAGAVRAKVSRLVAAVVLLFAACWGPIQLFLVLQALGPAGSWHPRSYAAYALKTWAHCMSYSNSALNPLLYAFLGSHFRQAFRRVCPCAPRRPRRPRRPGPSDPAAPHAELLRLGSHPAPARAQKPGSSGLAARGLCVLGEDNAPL
Sequence of 5-hydroxytryptamine receptor 2A (Homo sapiens) (P28223 whole entry, looked up): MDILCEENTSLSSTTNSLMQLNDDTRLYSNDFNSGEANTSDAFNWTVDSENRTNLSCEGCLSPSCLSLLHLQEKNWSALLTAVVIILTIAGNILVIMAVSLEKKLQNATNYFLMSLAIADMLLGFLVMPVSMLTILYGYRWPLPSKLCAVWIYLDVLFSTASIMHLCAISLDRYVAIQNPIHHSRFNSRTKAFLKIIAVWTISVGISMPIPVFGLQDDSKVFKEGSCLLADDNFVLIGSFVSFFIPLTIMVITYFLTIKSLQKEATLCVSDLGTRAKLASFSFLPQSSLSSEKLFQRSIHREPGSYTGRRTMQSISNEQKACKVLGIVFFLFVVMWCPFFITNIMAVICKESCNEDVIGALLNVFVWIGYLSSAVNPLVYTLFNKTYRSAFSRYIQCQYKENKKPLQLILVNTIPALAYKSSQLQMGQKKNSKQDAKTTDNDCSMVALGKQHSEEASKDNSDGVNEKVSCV
Sequence of Muscarinic acetylcholine receptor M1 (Homo sapiens) (P11229 whole entry, looked up): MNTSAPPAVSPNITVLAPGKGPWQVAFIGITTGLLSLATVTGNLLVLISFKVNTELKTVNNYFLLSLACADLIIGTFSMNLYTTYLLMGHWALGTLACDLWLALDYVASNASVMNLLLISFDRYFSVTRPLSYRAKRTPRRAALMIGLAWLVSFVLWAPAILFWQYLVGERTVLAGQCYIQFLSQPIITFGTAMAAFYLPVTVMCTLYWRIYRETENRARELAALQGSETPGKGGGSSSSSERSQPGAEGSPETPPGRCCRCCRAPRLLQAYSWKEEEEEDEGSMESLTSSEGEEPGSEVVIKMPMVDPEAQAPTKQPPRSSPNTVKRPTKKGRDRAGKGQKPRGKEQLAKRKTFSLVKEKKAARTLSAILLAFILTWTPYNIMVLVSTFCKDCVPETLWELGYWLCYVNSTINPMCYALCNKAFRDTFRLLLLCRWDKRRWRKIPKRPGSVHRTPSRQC
Sequence of Gonadotropin-releasing hormone receptor (Homo sapiens) (P30968 whole entry, looked up): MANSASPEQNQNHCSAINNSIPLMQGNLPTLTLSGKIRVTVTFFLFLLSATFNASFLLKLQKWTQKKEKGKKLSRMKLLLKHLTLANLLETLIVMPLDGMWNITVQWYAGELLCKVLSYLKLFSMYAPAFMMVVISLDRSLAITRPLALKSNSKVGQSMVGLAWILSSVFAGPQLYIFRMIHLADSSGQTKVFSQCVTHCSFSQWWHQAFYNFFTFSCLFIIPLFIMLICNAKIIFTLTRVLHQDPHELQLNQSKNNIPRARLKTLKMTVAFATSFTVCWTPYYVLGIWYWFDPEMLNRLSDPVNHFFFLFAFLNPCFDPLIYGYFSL
Sequence of Beta-2 adrenergic receptor (Homo sapiens) (P07550 whole entry, looked up): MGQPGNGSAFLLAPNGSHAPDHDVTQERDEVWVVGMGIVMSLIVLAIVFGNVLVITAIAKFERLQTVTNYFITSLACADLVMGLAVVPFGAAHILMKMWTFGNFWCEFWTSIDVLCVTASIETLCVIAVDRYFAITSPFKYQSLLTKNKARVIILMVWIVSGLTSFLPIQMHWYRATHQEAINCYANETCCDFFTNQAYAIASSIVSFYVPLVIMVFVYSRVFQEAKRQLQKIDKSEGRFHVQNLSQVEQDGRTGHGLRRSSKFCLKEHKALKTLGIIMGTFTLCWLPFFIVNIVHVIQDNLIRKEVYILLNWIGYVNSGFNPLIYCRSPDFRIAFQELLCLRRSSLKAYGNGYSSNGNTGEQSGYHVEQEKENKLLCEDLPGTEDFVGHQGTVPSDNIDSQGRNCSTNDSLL
Sequence of D(2) dopamine receptor (Homo sapiens) (P14416 whole entry, looked up): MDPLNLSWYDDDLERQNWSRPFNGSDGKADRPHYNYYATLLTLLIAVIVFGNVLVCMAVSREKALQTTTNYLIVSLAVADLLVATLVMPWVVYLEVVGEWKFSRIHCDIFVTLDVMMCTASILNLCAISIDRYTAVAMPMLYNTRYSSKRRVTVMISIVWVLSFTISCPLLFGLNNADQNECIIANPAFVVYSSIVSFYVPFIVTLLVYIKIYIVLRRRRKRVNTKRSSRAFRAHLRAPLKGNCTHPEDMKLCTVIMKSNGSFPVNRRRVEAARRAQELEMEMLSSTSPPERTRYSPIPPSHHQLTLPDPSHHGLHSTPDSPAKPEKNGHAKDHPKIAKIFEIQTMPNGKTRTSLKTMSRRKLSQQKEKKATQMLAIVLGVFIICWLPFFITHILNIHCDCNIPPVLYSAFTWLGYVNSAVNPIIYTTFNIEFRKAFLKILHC

Regarding `Clc1ccc(C(Cl)(Cl)Cl)c(Cl)c1`, the Potency entry in [1], in [2], in [3], in [4], in [5] and in experiment [6] was “inactive” in each case. In addition, the Potency result in [7], in experiment [8], in [9], in experiment [10], in experiment [11] and in experiment [12] was “inactive” throughout. Further, the Potency result in experiment [13], in experiment [14], in [15], in experiment [16], in [17] and in experiment [18] was “inactive” in each case. In addition, the Potency result in experiment [19] and in experiment [20] was “inactive” throughout.
Regarding `Cc1ccc([N+](=O)[O-])cc1`, the Potency result in experiment [1], in experiment [2], in experiment [3], in experiment [4], in [5] and in experiment [6] was “inactive” throughout. For the same molecule, the Potency result in [7], in experiment [8], in [9], in experiment [10], in [11] and in [12] was “inactive” in each case. Moreover, the Potency result in experiment [13], in experiment [14], in experiment [15], in experiment [16], in [17] and in experiment [18] was “inactive” throughout. Also, the Potency entry in experiment [19] and in experiment [20] was “inactive” each time.
`COc1cc(N)c(Cl)cc1C(=O)NC1CN2CCC1CC2` (stereo not given): the Potency result in experiment [1], in experiment [2], in experiment [3], in [4], in [5] and in [6] was “inactive” each time. Also, the Potency entry in [7], in [8], in [9], in experiment [10], in experiment [11] and in experiment [13] was “inactive” each time. The Potency result in [14], in experiment [15], in experiment [16], in experiment [17], in experiment [18] and in experiment [19] was “inactive” throughout. Further, the Potency entry in [20] was “inactive”. The Potency in [12] is 5.79 µM (active).
Regarding `CC(O)CCO` (stereo not given), the Potency result in experiment [1], in experiment [2], in [3], in experiment [4], in experiment [5] and in experiment [6] was “inactive” each time. In addition, the Potency result in experiment [7], in [8], in experiment [9], in [10], in experiment [11] and in [12] was “inactive” each time. Besides, the Potency result in experiment [13], in experiment [14], in [15], in experiment [16], in [17] and in [18] was “inactive” in each case. The Potency entry in experiment [19] and in experiment [20] was “inactive” throughout.
As to `CC(C)CCCCCCOC(=O)c1ccccc1C(=O)OCCCCCCC(C)C`, the Potency entry in experiment [1], in [2], in [3], in experiment [4], in [5] and in experiment [6] was “inactive” each time. Further, the Potency entry in [7], in [8], in [9], in experiment [10], in experiment [11] and in experiment [12] was “inactive” each time. The Potency entry in experiment [13], in [14], in [15], in [16], in experiment [17] and in experiment [18] was “inactive” each time. Moreover, the Potency entry in experiment [19] and in [20] was “inactive” throughout.
For the molecule `C=C(C)C#N`, the Potency entry in [1], in experiment [2], in experiment [3], in [4], in experiment [5] and in [6] was “inactive” in each case. In addition, the Potency result in experiment [7], in experiment [8], in [9], in [10], in experiment [11] and in [12] was “inactive” throughout. Also, the Potency entry in experiment [13], in experiment [14], in [15], in experiment [16], in experiment [17] and in experiment [18] was “inactive” each time. In addition, the Potency entry in [19] and in experiment [20] was “inactive” throughout.
